Among the data in PubChem BioAssay (NCATS) are Z-AUC and Potency values, retold here.

The structures appear in SMILES notation. Activity calls are given as the source filed them. Calls come from the whole dose curve.

The experiment is described as follows: qHTS drug screen for cell cycle checkpoint inhibitors in PARPi-resistant BRCA-mutant ovarian cancer cell lines. (AID 1963452). The note with it: PEO1/OlaR viability, CellTiter-Glo luminescence, 96 h; for Z-AUC: stronger effect = lower value. The procedure, abridged:
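PEO1, PEO4 and PEO1/OlaR ovarian cancer cells, 600 per well, exposed 96 h at 37C to a dilution series. Viability read by CellTiter-Glo luminescence, normalized to DMSO and empty wells; activity summarized as Z-AUC.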
A general note: In qHTS, concentration-response curves come from the screen itself.

Where [1] appears, read: measured here: PEO1 parental Z-AUC.
Potency is the fitted concentration of half-maximal effect.

On to `O=C(O)CCC=CCC[C@@H]1[C@H](N2CCCCC2)[C@@H](O)C[C@@H]1OCc1ccc(-c2ccccc2)cc1`, for which the Z-AUC is 0.918 (inactive). For the same compound, the Z-AUC under setting [1] was -0.0252. The Z-AUC (measured here: PEO4 Z-AUC) is 0.219.

As to `CCC(C)SSc1ncc[nH]1` (stereo unspecified), the Z-AUC was -1.01 (inactive). Moreover, the Z-AUC under setting [1] is -0.667. Also, the Z-AUC (measured here: PEO4 Z-AUC) was -0.908.

In the case of `Nc1ncnc2c1c(-c1cccc(OCc3ccccc3)c1)cn2C1CC(CN2CCC2)C1` (stereo unspecified), the Z-AUC is -0.485 (inactive). Also, the Z-AUC under setting [1] is -0.126. Besides, the Z-AUC (measured here: PEO4 Z-AUC) is -0.746.

In the case of `COc1cc2c(cc1Cc1cccc(Cl)c1F)c(=O)c(C(=O)O)cn2[C@H](CO)C(C)C`, the Z-AUC was 1.07 (inactive). Under setting [1], the Z-AUC came to 0.736. Besides, for the setting “measured here: PEO4 Z-AUC”, the Z-AUC came to 0.927.

As for `CCCCn1c(=O)n(Cc2ccccc2F)c(=O)c2[nH]c(Cc3ccc(NC(C)=O)cc3)nc21`, the Z-AUC was -0.247 (inactive). Besides, the Z-AUC under setting [1] was -0.269. Besides, the Z-AUC (measured here: PEO4 Z-AUC) came to 0.0892.

Consider `COc1ccc(-c2cc3nccn3c(Nc3ncccc3C(N)=O)n2)cc1OC`, for which the Z-AUC was 0.398 (inactive). The Z-AUC under setting [1] came to 0.401. Also, the Z-AUC (measured here: PEO4 Z-AUC) was 0.0675.

As for `Cn1c(=O)c(-c2c(Cl)cccc2Cl)cc2cnc(Nc3cccc(C(=O)O)c3)nc21`, the Z-AUC is 0.595 (inactive). The Z-AUC under setting [1] is 0.413. For the same compound, the Z-AUC (measured here: PEO4 Z-AUC) was found to be 0.693.

Consider `C[C@@H](NC(=O)c1ncnc(N)c1Cl)c1ncc(C(=O)Nc2cc(C(F)(F)F)c(Cl)cn2)s1`, for which the Z-AUC was 0.509 (inactive). Moreover, the Z-AUC under setting [1] was found to be 0.52. For the same compound, where the note is “measured here: PEO4 Z-AUC”, the Z-AUC was determined as 0.658.

As to `COc1cc2ncnc(Nc3cc(Br)c(O)c(Br)c3)c2cc1OC`, the Z-AUC was -1.45 (inactive). Under setting [1], the Z-AUC is -0.545. For the setting “measured here: PEO4 Z-AUC”, the Z-AUC was -1.13.

`CN1CCN(c2ncc(-c3cc(Cl)cc(Cl)c3Cl)c(N)n2)CC1`: the Z-AUC was -0.667 (inactive). Under setting [1], the Z-AUC was -0.953. The Z-AUC (measured here: PEO4 Z-AUC) was -0.943.

As for `CC(C)(F)C[C@H](N[C@@H](c1ccc(-c2ccc(S(C)(=O)=O)cc2)cc1)C(F)(F)F)C(=O)NC1(C#N)CC1`, the Z-AUC is -0.727 (inactive). In addition, the Z-AUC under setting [1] came out at 1.36. Where the note is “measured here: PEO4 Z-AUC”, the Z-AUC came to 0.322.

Turning to `CSc1cccc(Nc2ncc3cc(-c4c(Cl)cccc4Cl)c(=O)n(C)c3n2)c1`, the Z-AUC is 0.438 (inactive). Further, the Z-AUC under setting [1] turned out to be 0.39. Besides, the Z-AUC (measured here: PEO4 Z-AUC) was 0.318.

Consider `CC1(COc2ccc3c(c2)ncn3-c2ccc3cccc(N4CCC(N)CC4)c3n2)COC1`, for which the Z-AUC was 0.496 (inactive). For the same compound, under setting [1], the Z-AUC was -0.0934. For the setting “measured here: PEO4 Z-AUC”, the Z-AUC was -0.193.

For the compound `Cc1cccc(Nc2nc(N[C@@H]3CCCC[C@H]3N)ncc2C(N)=O)c1`, the Z-AUC was -0.597 (inactive). Under setting [1], the Z-AUC was -0.615. Moreover, the Z-AUC (measured here: PEO4 Z-AUC) is -0.03.

Turning to `c1cc(OCCN2CCCCC2)cc(-c2n[nH]c3ccc(-c4ncn[nH]4)cc23)c1`, the Z-AUC is -0.663 (inactive). In addition, the Z-AUC under setting [1] is -0.209. In addition, the Z-AUC (measured here: PEO4 Z-AUC) is -0.626.

As to `C[C@@H](O[C@H]1OCCN(Cc2n[nH]c(=O)[nH]2)[C@@H]1c1ccc(F)cc1)c1cc(C(F)(F)F)cc(C(F)(F)F)c1`, the Z-AUC is -0.0654 (inactive). Further, the Z-AUC under setting [1] was -0.373. In addition, where the note is “measured here: PEO4 Z-AUC”, the Z-AUC is -0.245.

In the case of `COc1c(C)cnc(Cn2cnc3c(Cl)nc(N)nc32)c1C`, the Z-AUC was -0.301 (inactive). Also, the Z-AUC under setting [1] was -0.874. The Z-AUC (measured here: PEO4 Z-AUC) was -0.434.

Consider `N#Cc1ccc(Oc2ccc3c(c2)COB3O)cc1`, for which the Z-AUC was 0.18 (inactive). In addition, the Z-AUC under setting [1] was determined as 0.583. Moreover, where the note is “measured here: PEO4 Z-AUC”, the Z-AUC was 0.594.

Regarding `COc1ccc(CCC(=O)Nc2nc3ccc(Cl)cc3s2)cc1OC`, the Z-AUC was -1.42 (inactive). In addition, the Z-AUC under setting [1] was -0.917. Moreover, the Z-AUC (measured here: PEO4 Z-AUC) is -0.954.

For `CN(C)CCOc1cc(-c2cn[nH]c2)ccc1NC(=O)C1COc2ccccc2O1` (stereo unspecified), the Z-AUC was 1.15 (inactive). For the same compound, the Z-AUC under setting [1] was 0.743. Also, the Z-AUC (measured here: PEO4 Z-AUC) worked out at 1.03.

Turning to `CC(C)(C)c1nc(-c2cccc(NS(=O)(=O)c3c(F)cccc3F)c2F)c(-c2ccnc(N)n2)s1`, the Z-AUC is 1.26 (inactive). In addition, the Z-AUC under setting [1] came out at 1. For the same compound, for the setting “measured here: PEO4 Z-AUC”, the Z-AUC is 1.01.

On to `Cc1nc(C(=O)NCC(=O)O)c(O)c2ccc(Oc3ccccc3)cc12`, for which the Z-AUC is 1.39 (inactive). Besides, the Z-AUC under setting [1] came to 0.88. The Z-AUC (measured here: PEO4 Z-AUC) was determined as 0.853.

As for `CC[C@@H]([C@H](C)O)n1ncn(-c2ccc(N3CCN(c4ccc(OCC5CO[C@@](Cn6cncn6)(c6ccc(F)cc6F)C5)cc4)CC3)cc2)c1=O` (stereo partly specified), the Z-AUC was 0.357 (inactive). For the same compound, the Z-AUC under setting [1] was -0.0959. Moreover, the Z-AUC (measured here: PEO4 Z-AUC) is -0.133.

`CCNC(=O)c1noc(-c2cc(C(C)C)c(O)cc2O)c1-c1ccc(CN2CCOCC2)cc1`: the Potency was 24.5 nM (active). Besides, the Z-AUC under setting [1] was -1.81. Besides, the Z-AUC (measured here: PEO4 Z-AUC) is -1.08.

Regarding `CCN(CC)CCCCNc1nc2cc(Cl)c(Cl)cc2nc1-c1ccc(-c2cccs2)s1`, the Z-AUC is 2.01 (inactive). In addition, the Z-AUC under setting [1] is 0.897. Further, where the note is “measured here: PEO4 Z-AUC”, the Z-AUC came out at 0.59.

On to `CN1CC(=O)NC1=NC(=O)Nc1cccc(Cl)c1`, for which the Z-AUC is 0.638 (inactive). Also, the Z-AUC under setting [1] stood at 0.15. Also, the Z-AUC (measured here: PEO4 Z-AUC) worked out at 0.317.

Consider `CCCCC(C)(C)[C@H](O)C=C[C@H]1[C@H](O)CC(=O)[C@H]1CC=CCCCC(=O)O`, for which the Z-AUC was 0.66 (inactive). For the same compound, the Z-AUC under setting [1] is 0.266. Also, the Z-AUC (measured here: PEO4 Z-AUC) was 0.726.

As for `O[C@@H](COc1cccc2ncccc12)CN1CCN(C2c3ccccc3[C@@H]3[C@H](c4ccccc42)C3(F)F)CC1` (stereo partly specified), the Z-AUC was -1.07 (inactive). Besides, the Z-AUC under setting [1] is -1.13. Also, the Z-AUC (measured here: PEO4 Z-AUC) was -0.777.

Regarding `CN(C)CCCNC(=O)c1ccc(-c2cc(O)c3ncccc3c2)cc1`, the Z-AUC is -0.763 (inactive). Also, the Z-AUC under setting [1] was -0.299. For the same compound, the Z-AUC (measured here: PEO4 Z-AUC) was -0.292.

On to `COc1cc([C@@H]2c3cc4c(cc3[C@@H](O[C@@H]3O[C@@H]5CO[C@@H](C)O[C@@H]5[C@H](O)[C@@H]3O)[C@H]3COC(=O)[C@H]23)OCO4)cc(OC)c1O`, for which the Z-AUC was -0.699 (inactive). The Z-AUC under setting [1] was -1.32. Besides, for the setting “measured here: PEO4 Z-AUC”, the Z-AUC is -0.275.

Turning to `CCCCCCCCCCCCCCCC(=O)O[C@H]1[C@@H](O)[C@@H](O)[C@@H]([C@H](NC(=O)[C@@H]2C[C@@H](CCC)CN2C)[C@H](C)Cl)O[C@@H]1SC`, the Z-AUC is 1.31 (inactive). Moreover, under setting [1], the Z-AUC amounted to 0.604. Under “measured here: PEO4 Z-AUC”, the Z-AUC was 0.552.

In the case of `OC1CCC(Nc2ncc3nc(Nc4c(F)cc(F)cc4F)n([C@@H]4CCOC4)c3n2)CC1` (stereo partly specified), the Z-AUC is 0.218 (inactive). Under setting [1], the Z-AUC was 0.89. Moreover, under “measured here: PEO4 Z-AUC”, the Z-AUC is 0.44.
